{
  "source": "the supplement of paper PMC10338343",
  "note": "± gives the standard deviation.",
  "data": [
    {"test_system": "EfPiwi piRISC loaded with piRNA #1 (26 nt)", "assay": "pre-steady-state target cleavage rate (min^-1); auxiliary factor: 500 nM Ephydatia muelleri Gtsf1; guide: piRNA #1 5'p-UGAGGUAGUAGGUUGUAUAGUAUCCA; MIWI and MILI are mouse PIWI proteins and EfPiwi is from a freshwater sponge; tags in brackets are library labels; higher = faster piRNA-guided slicing of the target", "summary_of_the_method": "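The pre-steady-state cleavage rate was calculated from a burst-and-steady-state fit. Data came from Cleave-'n-Seq, in which […] transcribed, DNA-blocked target RNA library was mixed with 1 nM active affinity-purified piRISC carrying one synthetic guide, with or without 500 nM GTSF1 partner protein, in HEPES–potassium acetate buffer at 33 °C for 0–8 or 0–960 min. Uncleaved targets were sequenced and normalised to depth and to weakly complementary targets, three trials were pooled, and k3 was capped at 0.0001 min^-1.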", "values": [
      {"sequence": "GGAGAGGAUACUAUACAACCUACUACCUCC [g2:g25:cont:t1C]", "pre-steady-state target cleavage rate": "0.12 ± 0.046"},
      {"sequence": "GGAGUGGAUACUAUAGAACCUUCUACCUCA", "pre-steady-state target cleavage rate": "0.00334 ± 0.0018"},
      {"sequence": "GGAGUGGAUACUAUACAACCUACUCCUCA", "pre-steady-state target cleavage rate": "0.00475 ± 0.0027"},
      {"sequence": "GGAGACCAUACUAUACAACCAACUAGCUCA", "pre-steady-state target cleavage rate": "0.0061 ± 0.0043"},
      {"sequence": "GGAGACCAUACUAUCCAACCUACUACCUCA", "pre-steady-state target cleavage rate": "0.00636 ± 0.0033"},
      {"sequence": "GGAGAGGAUACUAUACAUCCUACUUCCUCA", "pre-steady-state target cleavage rate": "0.00317 ± 0.0017"},
      {"sequence": "GGAGAGGAUAGUAUACAACCUACUACCUCA", "pre-steady-state target cleavage rate": "0.00608 ± 0.0032"},
      {"sequence": "GGAGACGAUACAAUACAUCCUACUACCUCA", "pre-steady-state target cleavage rate": "0.00286 ± 0.0019"},
      {"sequence": "GGAGACCAUACUAUACAACCUACAACGUCA", "pre-steady-state target cleavage rate": "0.00373 ± 0.0033"},
      {"sequence": "GGAGACGAUACUAAACAACCUACUACCUGA", "pre-steady-state target cleavage rate": "0.00288 ± 0.0022"},
      {"sequence": "GGAGAGGUUACUAUACAACCUUCUACCUCA", "pre-steady-state target cleavage rate": "0.00505 ± 0.0025"},
      {"sequence": "GGAGACCUAUGAUAACAAGGAACUACCUCA", "pre-steady-state target cleavage rate": "< 0.0001"},
      {"sequence": "GGAGACCAUACUAUACAUCCUACAACCUCA", "pre-steady-state target cleavage rate": "0.00248 ± 0.0024"},
      {"sequence": "GGAGACCUAACUAUACAUCCUACUACCUGA", "pre-steady-state target cleavage rate": "0.00344 ± 0.0029"},
      {"sequence": "GGAGACCUAUGAUAUGUUCCUACUCCCUCA", "pre-steady-state target cleavage rate": "< 0.0001"},
      {"sequence": "GGAGACGAUUCUAUACAACCUACAACCUCA", "pre-steady-state target cleavage rate": "0.00277 ± 0.0012"},
      {"sequence": "GGAGACGAUACUAUACAACGAACUACCUCA", "pre-steady-state target cleavage rate": "0.00251 ± 0.0024"},
      {"sequence": "GGAGAGGAUACUAUACAACCUAGUAGCUCA", "pre-steady-state target cleavage rate": "0.00479 ± 0.0019"},
      {"sequence": "GGAGAGGAUACUAUACAACCUACUUCCACA", "pre-steady-state target cleavage rate": "0.00373 ± 0.0022"},
      {"sequence": "GGAGACCUAUGAUAUCAACCUACUUCCACA", "pre-steady-state target cleavage rate": "< 0.0001"},
      {"sequence": "GGAGUGGAUACUAUACAACCUAGAACCUCA", "pre-steady-state target cleavage rate": "0.00464 ± 0.0024"},
      {"sequence": "GGAGUGGAUACUAUACAACCAACUAGCUCA", "pre-steady-state target cleavage rate": "0.00337 ± 0.0015"},
      {"sequence": "GGAGACGAUACUAUACUAACCUACUACCUCA", "pre-steady-state target cleavage rate": "0.00448 ± 0.0044"},
      {"sequence": "GGAGUGGAUACUAUACACACCUACUACCUCA", "pre-steady-state target cleavage rate": "0.0105 ± 0.005"},
      {"sequence": "GGAGAGGAUACUAUACAACCUACUAGCUGA", "pre-steady-state target cleavage rate": "0.00408 ± 0.002"},
      {"sequence": "GGAGUGGAUACUAUACAACCUUCUAGCUCA", "pre-steady-state target cleavage rate": "0.00376 ± 0.0018"},
      {"sequence": "GGAGACGAUACUAUACAAUCCUACUACCUCA", "pre-steady-state target cleavage rate": "0.0069 ± 0.004"},
      {"sequence": "GGAGUGGAUACUAUACAACCUUACUACCUCA", "pre-steady-state target cleavage rate": "0.00695 ± 0.0034"},
      {"sequence": "GGAGAGGAUACUUACAACCUACUACCUCA", "pre-steady-state target cleavage rate": "0.00543 ± 0.0036"},
      {"sequence": "GGAGUGGAUACUAUACAACCCACUACCUCA", "pre-steady-state target cleavage rate": "0.00487 ± 0.0019"},
      {"sequence": "GGAGUGGAUACUAUACAACCUACAACCACA", "pre-steady-state target cleavage rate": "0.00247 ± 0.0019"},
      {"sequence": "GGAGUGGAUACUAUACAACCUUCUUCCUCA", "pre-steady-state target cleavage rate": "0.00355 ± 0.0026"},
      {"sequence": "GGAGACCUAUGAUAUGUACCUUCUACCUGA", "pre-steady-state target cleavage rate": "< 0.0001"},
      {"sequence": "GGAGACGAUACUAUACAACCUACAACGUCA", "pre-steady-state target cleavage rate": "0.00349 ± 0.0012"},
      {"sequence": "GGAGACCUUACAAUACAUCCUACUACCUCA", "pre-steady-state target cleavage rate": "0.00553 ± 0.004"},
      {"sequence": "GGAGACCAUAGCUAUACAACCUACUACCUCA", "pre-steady-state target cleavage rate": "0.0108 ± 0.0051"},
      {"sequence": "GGAGUGGAUAGUAUACAUCCUACUACCUCA", "pre-steady-state target cleavage rate": "0.00444 ± 0.0024"},
      {"sequence": "GGAGAGGAAACUAUUCAACCUACUACCUCA", "pre-steady-state target cleavage rate": "0.013 ± 0.0061"},
      {"sequence": "GGAGACCUAUCAUUACAACCUACUACCUCA", "pre-steady-state target cleavage rate": "0.00563 ± 0.0035"},
      {"sequence": "GGAGACCUAUGAUAUGUUCCUACAACGUCA", "pre-steady-state target cleavage rate": "< 0.0001"}
    ]}
  ]
}
